Out of some 200,000 compounds screened, about 18,000 (9%) were called active. Only a selection was taken, and actives are over-represented in it overall. A number with no mark means an inactive call. Cut-off read from the data, not from the text of the source: active = inhibition above about 50%; inactive = the rest. Where a SMILES comes first, the peptide text is derived from it. The star is where a group is joined. OPac = O=C(CO*)c1ccccc1; Bz = O=C(c1ccccc1)*
Assay: antileishmanial activity against promastigotes – primary screen (AID 1063);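 note: promastigotes grown with compound for 44 hours at 28 °C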
Conditions: Leishmania major promastigotes, resazurin fluorescence viability; at 10 µM; hits give high values

Structure (SMILES)	inhibition
COc1cc(NC(=O)COC(=O)c2cnc(C)cn2)c(C)cc1[N+](=O)[O-]	-4.51%
Cc1ccc(S(=O)(=O)c2c(N)n(C)c3nc4ccccc4nc23)cc1	99.1% (active)
O=S(=O)(c1ccc(F)cc1)N1CCN(Cc2ccccc2C(F)(F)F)CC1	51.1% (active)
Cc1ccc(C)c(Cn2nnc3c(=O)[nH]c(C(=O)Nc4ccc(F)cc4)nc32)c1	39%
COc1ccc(Cl)cc1NC(=O)CN(C)Cc1ccc(OC)c(OC)c1	1.17%
CCN1CCN(Cc2nc3c(c(=O)n(C)c(=O)n3C)n2CC(=O)c2ccccc2)CC1	1.75%
CC(=O)Nc1ccc(NC(=O)COc2ccc(S(=O)(=O)NC(C)c3ccccc3)cc2)cc1 (stereo unspecified)	-0.2%
CN(C)c1ccnc(Nc2ccc(F)cc2)c1C#N	-2.28%
COc1ccc(NC(C)=O)cc1NC(=O)CN1CCN(C2c3ccccc3-c3ccccc32)CC1	84% (active)
CC(=O)c1c(C)[nH]c(C(=O)OCC(=O)NCCC(C)C)c1C	3.75%
CCOC(=O)C1=C(C)N=c2s/c(=C\C(=O)OC)c(=O)n2C1c1ccc(OC)cc1 (stereo unspecified)	18.8%
CC1(c2cccc([N+](=O)[O-])c2)CC(C)(C)N(C(=O)c2ccccc2)c2ccccc21 (stereo unspecified)	22.4%
O=[N+]([O-])c1ccc(N/N=C2/CCCCC2c2ccccn2)c([N+](=O)[O-])c1 (stereo unspecified)	2.5%
Cc1ccc(N(C(=O)c2ccc(CN3CCOCC3)o2)C(C(=O)NCCC(C)C)c2cccs2)c(C)c1 (stereo unspecified)	90.9% (active)
CSC1=N/C(=C\c2ccc3c(c2)OCO3)C(=O)S1	17.7%
CCOC(=O)Cc1ncccc1C(=O)Nc1ccc(OC)cc1	-2.87%
CCOc1ccc2nc(C(=O)N3CCCC(C)C3)sc2c1 (stereo unspecified)	41.6%
O=C(Nc1nc2ccc(S(=O)(=O)N3CCCC3)cc2s1)C1CCCO1 (stereo unspecified)	2.48%
CCCCC1N2CC3([N+](=O)[O-])CN1CC([N+](=O)[O-])(C2)C3(C)C (stereo unspecified)	-3.35%
COc1ccc2occ(C(=O)c3ccc(N=C(C)N(C)C)cc3)c2c1	100% (active)
Cc1cc([N+](=O)[O-])c(-c2ccc(/C=N/n3cnnc3)o2)cc1Cl	2.86%
CCNc1ccc(C(=O)OCC(=O)N2c3ccccc3NC(=O)C2(C)C)cc1[N+](=O)[O-]	54.4% (active)
O=C(NC1CCN(Cc2ccccc2)CC1)c1c(F)cccc1F	21.7%
COc1cc(NC(=S)NCc2ccc(S(N)(=O)=O)cc2)cc(OC)c1	11.8%

Structure (SMILES)	inhibition
OCC1(Cc2ccccc2)CCN(Cc2cc3ccccc3o2)CC1	84.5% (active)
Cc1ccc(-n2[nH]c(C)c(/C=N/NC(=O)c3cccc([N+](=O)[O-])c3)c2=O)cc1C	96.9% (active)
Cn1cc([N+](=O)[O-])c(C(=O)Nc2ccc3c(c2)OCCO3)n1	10.7%
CC(C)(CNC(=O)c1ccc(Cl)c(S(=O)(=O)N2CCc3ccccc3C2)c1)N1CCOCC1	50.3% (active)
COc1ccc(OC)c(S(=O)(=O)NCCC(C)C)c1	-7.99%
COc1ccc(OC)c(NC(=O)CN(Cc2ccc(Cl)cc2)S(C)(=O)=O)c1	90.1% (active)
Cc1ccc(C2CC(c3cccc(Br)c3)n3nc(N)nc3N2)cc1 (stereo unspecified)	89.8% (active)
O=C(NC1CCc2ccccc21)C12CN(Cc3ccccc3)CC1C(c1cccc([N+](=O)[O-])c1)=NO2 (stereo unspecified)	58.3% (active)
O=C(CNCc1ccc(Cl)cc1)Nc1cccc(C(=O)O)c1	1.28%
CCOC(=O)C(CC)/C(C)=N\NC(=O)c1cccc(C)c1 (stereo unspecified)	-5.28%
COc1cccc(C(=O)Nc2ccc(N3CCCC3)cc2)c1	9.5%
COc1ccc(CN2CCCC(CNC(=O)c3ccc(F)cc3)C2)cc1OC (stereo unspecified)	14.8%
COc1cc(OC)cc(-c2nnc(SCC(=O)Nc3ccc(C(=O)O)cc3)s2)c1	-10.5%
O=C(CSc1cccc[n+]1[O-])c1ccc(Cl)cc1	1.35%
N/C(=N/O)c1cccn1Cc1ccccc1[N+](=O)[O-]	-1.66%
O=C(O/N=C(/c1ccccc1)c1ccncc1)c1ccccc1[N+](=O)[O-]	-5.52%
O=C(Nc1ccc(F)cc1)N1CCCC(c2nc3c(nnn3Cc3ccccc3Cl)c(=O)[nH]2)C1 (stereo unspecified)	-7.44%
COc1ccc(/C=C/C(=O)NC(=S)NN2CCCCC2c2cccnc2)cc1 (stereo unspecified)	69.9% (active)
Cc1occc1C(=O)Nc1nnc(C2CCCCC2)s1	7.17%
c1ccc2c(c1)OCC(c1nn3cnnc3s1)O2 (stereo unspecified)	-7.7%
O=C(C1CCN(S(=O)(=O)c2cccs2)CC1)N1CCCCCC1	-2.87%
CCOC(=O)N1CCN(CC(=O)Nc2ccc(F)cc2)CC1	-5.71%
Cc1cc(C)cc(NC(=S)NCCCN2CCOCC2)c1	11.8%
CC(C)(C)c1csc(NC2=NS(=O)(=O)c3ccccc32)n1	-6.96%

Structure (SMILES)	inhibition
CCCCn1c(N)c(N(CC)C(=O)/C=C/c2ccco2)c(=O)[nH]c1=O	-4.32%
O=C(NCC(O)c1ccc([N+](=O)[O-])cc1)C1CCCCC1 (stereo unspecified)	-8.78%
O=C(CNC(=O)c1ccccc1)NCC(=O)OCC(=O)c1ccccc1 (Bz-Gly-Gly-OPac)	-9.69%
COc1ccccc1C(=O)NN1C(=O)C2C3C=CC(O3)C2C1=O (stereo unspecified)	-5.97%
Cc1ccccc1NC(=S)NNC(=O)c1cccc(Br)c1	-0.99%
CCCCNC(=O)N1CCN(S(C)(=O)=O)CC1	-0.76%
CCCn1nc(Oc2nc(NC(C)C)nc(N(C)C)n2)ccc1=O	7.02%
Cc1cccc(-c2nc3ccccc3c(=O)n2NC(=O)Cc2ccc(Cl)cc2)c1	53% (active)
COc1ccc(-c2nn3c(-c4ccccc4)nnc3s2)cc1OC	3.79%
COc1cc(CNCCN(C)C)ccc1OCc1c(F)cccc1Cl	66.6% (active)
CCOc1ccc(CCNC(=O)C2=C(C)C(=O)OC23CCC(C)CC3)cc1OCC (stereo unspecified)	5.17%
COc1ccc(/C=N/NC(=O)c2ccc(Cl)cc2)cc1COC(C)=O	-8.12%
Cc1ccc(NC(=S)N(Cc2ccco2)C(C)c2cccs2)cc1 (stereo unspecified)	51.8% (active)
Cc1nc(SCC(=O)Nc2cc(C)on2)c2c3c(sc2n1)CCCC3	1.37%
Nc1ccc(S(=O)(=O)Nc2nccc(/C=C/c3ccc(Br)s3)n2)cc1	1.78%
O=C(O)Cc1sc(-c2ccccc2)nc1-c1cccs1	-7.68%
CN1C(=O)/C(=C\c2cc(Br)cs2)c2ccccc21	13.9%
COc1ccc(O[C@H]2C=C[C@@H](c3ccccc3)O[C@@H]2CO/N=C/C[C@@H]2C=C[C@H](OC(C)=O)[C@@H](COC(C)=O)O2)cc1	5.12%
COc1ccc(/C=C2\SC(=S)N(CC(=O)NNC(=O)c3ccncc3)C2=O)cc1	-5.15%
CCN(CC)C(=O)Oc1ccc(OC(=O)N(CC)CC)cc1	-5.77%
CC(=O)OC(COc1ccc(F)cc1)Cn1cnc2ccccc21 (stereo unspecified)	-0.28%
Cn1c(=O)n(C)c2cc(NS(=O)(=O)c3ccc(F)cc3)ccc21	4.59%
Cc1c(NC(=O)CSc2nnnn2-c2ccc(C(=O)O)cc2)c(=O)n(-c2ccccc2)n1C	-3%
O=C(O)c1ccc2c3c(cccc13)C(=O)N(OS(=O)(=O)c1ccccc1)C2=O	-8.08%

Structure (SMILES)	inhibition
O=C(CSc1nc2ccc([N+](=O)[O-])cc2[nH]1)c1ccc(Cl)cc1	-1.01%
CCN(CC(=O)NC1CCS(=O)(=O)C1)S(=O)(=O)c1ccccc1 (stereo unspecified)	47.9%
CC(=O)Nc1ccc(S(=O)(=O)Nc2nccc(/C=C/c3ccccc3F)n2)cc1	-6.64%
CC(C)NC(=O)NC(=O)CSc1nnc(-c2ccccc2F)n1N	-1.13%
Cc1ccc(-c2csc(NC(=O)c3cnccn3)n2)cc1C	-7.05%
Cc1ccc(NC(=O)CSCC(=O)NC2CCCCC2)cc1	14.3%
COc1ccc(-n2c(SCC(=O)NCc3cccs3)nnc2-c2ccoc2C)cc1	5.39%
COc1ccc(CCNC(=O)CCn2c(=O)c3ccccc3n(CC(=O)NCC3CCCO3)c2=O)cc1OC (stereo unspecified)	-3.03%
COc1ccccc1NC(=O)/C=C/C(N)=O	59.7% (active)
O=C(NN=C1CCC(=NNC(=O)c2cccnc2)CC1)c1cccnc1	-9.82%
Cc1cc(C)c2nc3nc(C)cc(C)c3c(N)c2c1	100% (active)
COc1ccc(C(=O)Nc2ccc(CN3CCOCC3)cc2)cc1	0.71%
CCn1c(CSc2nc(C)cc(C)n2)nnc1SCC(N)=O	-0.87%
CN(C)c1nccc(NCc2ccccc2)c1C#N	-3.1%
CCOc1cc(/C=N/O)ccc1OCc1ccccc1F	-1.85%
CCOc1ccc(N(CC(=O)NCCc2ccc(OC)cc2)S(C)(=O)=O)cc1	-6.74%
COc1cc(CNC2CCCC2)c(Br)cc1OCc1ccccc1	35.4%
COc1ccccc1N(C)S(=O)(=O)c1ccc(C(=O)N2CCC(C(N)=O)CC2)cc1	3.34%
CN1CCN(CCC(=O)N/N=C/C=C2\N(C)c3ccccc3C2(C)C)CC1	4.61%
O=C(NNC1=NCCC1)c1cccc(S(=O)(=O)N2CCCCC2)c1	-5.29%
CCS(=O)(=O)C1=NSC2=NC(=O)/C(=C\c3cc(C)n(-c4cccc(OC)c4)c3C)C(=N)N21	-2.58%
CCC(O)CNc1nc(-n2nc(C)cc2C)nc2sc3c(c12)CC(C)(C)OC3 (stereo unspecified)	9.97%
Cc1ccc(NC(=O)OCc2cncs2)cc1	-5.83%
COc1ccc(NS(=O)(=O)c2cc(NC(=O)C3CCCCC3)ccc2N2CCOCC2)cc1	16.6%

— PubChem BioAssay AID1063 (University of Pittsburgh Molecular Library Screening Center, 2008)
